Results taken from the OligoGym collection.

Molecular target: ZBTB5
Assay: pooled miR-30 sensor sort-seq; sequence = guide strand
Conditions: shRNA
Further: reference of the scale not given here.

Row | Sequence | sensor-assay potency score (higher = more potent)
1 | TTAATCTCACAAGACACTGGTC | -0.0713
2 | TTGATAGAACTTTATGATCTGT | 0.242
3 | TAATCTGTCGTCGAAAACGGTA | -0.933
4 | TAGGTTATTTGTGACTTCCAAA | -1.29
5 | TGCACTTTGACAGAACATCTGC | -0.0496
6 | TTAAGTAATGTTTACATGCCTT | -0.579
7 | TACAATGACACAATCACAGAGC | 0.0287
8 | TACTTGATTACTTCTATGCTAT | 0.0849
9 | TTTTGCATCACTATACAGGGAT | 0.397
10 | TTACAAACTACTTTCTGACTGC | 0.686
11 | TTTGGTTAATCTGTCGTCGAAA | -0.689
12 | ATCAAAACTAGTCTCAACCTGA | 0.322

Molecular target: ZBTB8A
Assay: as above
Conditions: shRNA

Row | Sequence | sensor-assay potency score (higher = more potent)
13 | TAGCGAATAATACATTTCGATG | -1.75
14 | TTGTTGAGTATTCTTCTGGGAG | -0.386
15 | TTGACTTATAATGAGTAACTTC | -0.468
16 | TAAAAGTCTTACATACACTTAT | -0.256
17 | TTTTTAATGGACTCTTTCCTTG | -0.893
18 | TTTCTTTCTCACTAATGTCTAA | -0.493
19 | TAAATCTTTTTCCACAAGCTTG | -1.26
20 | TAAAGTAGCCGCTACTAGCGAA | -0.929
21 | TTCTACAATCTCCACATAGGAT | -0.772
22 | TTCAGCATCAATCTGTGCTTGT | 0.622
23 | TACACTTATGACATCAGTCATC | -0.715
